Reference: the supplement of paper PMC8371130
Structures can show the parent of a compound that is named as a salt.

Tested on: HL-1
Assay: relative cell viability (CellTiter-Glo) vs DMSO control (% of DMSO control); higher = more viable cells
How it was run: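 Plating of HL-1 mouse atrial cardiomyocytes at 1000 cells per well in 384-well plates was done together with compounds at 40, 200, 1000 or 5000 nM in 0.01% DMSO. A day later the cells faced 48 h of 1% O2 and then 24 h of reoxygenation, or matching normoxia. Viability was measured via CellTiter-Glo luminescence and set relative to vehicle-treated control cells.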

[1] = oxygen condition: hypoxia 48 h (1% O2) + reoxygenation 24 h, 40 nM
[2] = oxygen condition: hypoxia 48 h (1% O2) + reoxygenation 24 h, 200 nM
[3] = oxygen condition: hypoxia 48 h (1% O2) + reoxygenation 24 h, 1000 nM
[4] = oxygen condition: hypoxia 48 h (1% O2) + reoxygenation 24 h, 5000 nM
[5] = oxygen condition: normoxia 72 h, 40 nM
[6] = oxygen condition: normoxia 72 h, 200 nM
[7] = oxygen condition: normoxia 72 h, 1000 nM
[8] = oxygen condition: normoxia 72 h, 5000 nM

Structure (SMILES)	relative cell viability [1]	relative cell viability [2]	relative cell viability [3]	relative cell viability [4]	relative cell viability [5]	relative cell viability [6]	relative cell viability [7]	relative cell viability [8]
CN1CCN2c3ccccc3Cc3ccccc3C2C1 (stereo unspecified) [Mianserin hydrochloride]	74.7	97.7	84	107	63.6	92.5	98.1	111
Cc1ncc(C[n+]2csc(CCO)c2C)c(N)n1 [Thiamine HCl]	101	107	102	112	99.4	104	106	117
COc1ccc2c(c1)C(=O)N(CCc1ccc(S(=O)(=O)NC(=O)NC3CCCCC3)cc1)C(=O)C2(C)C [Gliquidone]	97.7	108	102	113	96.6	114	110	116
CCC1(c2ccccc2)C(=O)NCNC1=O [Primidone]	101	105	110	95.7	104	103	98.6	106
CN(C)CCC(c1ccccc1)c1ccccn1 (stereo unspecified) [Pheniramine Maleate]	102	103	104	117	105	101	104	113
CCN(CC)CC(=O)Nc1c(C)cccc1C [Lidocaine]	111	106	104	111	112	108	109	112
O=C(CCNNC(=O)c1ccncc1)NCc1ccccc1 [Nialamide]	107	109	108	113	96.2	105	104	138
CC(O)(P(=O)(O)O)P(=O)(O)O [Etidronate]	95.8	96.9	99.7	109	95.1	96.5	95.9	105
CCCCN1CCCCC1C(=O)Nc1c(C)cccc1C (stereo unspecified) [Bupivacaine hydrochloride]	107	105	102	104	105	105	106	102
COc1cc(C(=O)NC2CCCNC2)cc(OC)c1OC (stereo unspecified) [Troxipide]	103	109	106	110	109	110	116	113
COc1ccccc1N1CCN(CC(O)COc2cccc3ccccc23)CC1 (stereo unspecified) [Naftopidil]	103	101	104	101	102	100	102	103
CN(C)CCc1c[nH]c2ccc(CS(=O)(=O)N3CCCC3)cc12 [Almotriptan malate]	98	99	97.6	91.9	98.2	103	102	52.1
CC(=O)Oc1ccccc1C(=O)O [Aspirin]	94	101	90.7	110	95.4	105	93.6	122
N[C@@H](CSCCCO)C(=O)O [Fudosteine]	105	105	109	111	106	109	104	115
COc1cc2nc(N3CCN(C(=O)c4ccco4)CC3)nc(N)c2cc1OC [Prazosin HCl]	102	101	109	109	101	100	106	109
COc1ccc(C2C(=O)c3ccccc3C2=O)cc1 [Anisindione]	99.6	102	105	118	102	78.2	114	120
CCOC(=O)[C@H](CCc1ccccc1)N[C@H]1CS[C@H](c2cccs2)CN(CC(=O)O)C1=O [Temocapril HCl]	102	102	104	112	104	77.1	102	110
NS(=O)(=O)c1cc2c(cc1Cl)N=CNS2(=O)=O [Chlorothiazide]	117	112	113	111	109	104	103	110
Cn1nnc2c(C(N)=O)ncn2c1=O [Methazolastone]	102	106	111	106	114	106	107	112
C[C@@H](CN1CC(=O)NC(=O)C1)N1CC(=O)NC(=O)C1 [Dexrazoxane Hydrochloride]	98.2	105	104	106	101	96.3	92.8	94.8
O=C1c2c(O)ccc(O)c2C(=O)c2c(NCCNCCO)ccc(NCCNCCO)c21 [Mitoxantrone Hydrochloride]	4.78	4.55	5.93	3.1	4.75	4.41	3.59	3.38
C[C@H](CCC(=O)O)[C@H]1CC[C@H]2[C@@H]3CC[C@@H]4C[C@H](O)CC[C@]4(C)[C@H]3CC[C@]12C [Lithocholic acid]	108	108	108	113	102	113	105	108
